Of roughly 7,900 targets only a part is listed; those with a hit were picked by preference. About 0.6% of all pairs of compound and target were hits.
Legend:
Assay in all cases: log2 fold change, soluble protein after heating vs DMSO (PISA); higher = thermal stabilisation; K562 cells, 10 uM, 30 min; active = over 0.2 and 3.5 SD of the protein, either way, in both replicates (recomputed)
[1] = compound: CN1CCN(CCOc2cc(OC3CCOCC3)c3c(Nc4c(Cl)ccc5c4OCO5)ncnc3c2)CC1 [saracatinib]
Procedure, shortened: (§1)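 Soluble protein was quantified by TMTpro 16plex LC-MS/MS after channel sums were equalised. It was obtained as the supernatant after 21,000xg for 90 min from pooled aliquots of K562 cells (2×10^6 cells/mL, 10 μM compound, 30 min) heated for 3 min across 48°C-58°C and extracted in PBS with 0.5% NP-40 at 4°C. Thermal stability values are relative to control samples and come from duplicates. They are given as log2 fold changes.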

[2] = compound: CN1CCN(c2nc(C3=C(c4c[nH]c5ccccc45)C(=O)NC3=O)c3ccccc3n2)CC1 [sotrastaurin]
Procedure, shortened: as §1

[3] = compound: CN1CC[C@H](c2c(O)cc(O)c3c(=O)cc(-c4ccccc4Cl)oc23)[C@H](O)C1 [alvocidib]
Procedure, shortened: as §1

[4] = compound: CN1CCc2c(c3ccccc3n2Cc2ccc(C(=O)NO)cc2)C1 [Tubastatin A]
Procedure, shortened: as §1

[5] = compound: CNC(=O)C1=CC=CC=C1NC2=NC(=NC=C2Cl)NC3=C(C=C(C=C3)N4CCOCC4)OC
Procedure, shortened: as §1

[6] = compound: CNC(=O)c1ccc(Nc2ncc(C(F)(F)F)c(NCc3nccnc3N(C)S(C)(=O)=O)n2)cc1 [defactinib]
Procedure, shortened: as §1

[7] = compound: CNCc1ccc(-c2[nH]c3cc(F)cc4c3c2CCNC4=O)cc1 [rucaparib]
Procedure, shortened: as §1

[8] = compound: CNc1nc(-c2ccc3c(N)n[nH]c3c2)cc(N2C[C@@H](C(=O)NC3CCCCC3)CC[C@H]2C)n1
Procedure, shortened: as §1

[9] = compound: COC(=O)N[C@@H](C)CNc1nccc(-c2cn(C(C)C)nc2-c2cc(Cl)cc(NS(C)(=O)=O)c2F)n1 [encorafenib]
Procedure, shortened: as §1

[10] = compound: COC(=O)[C@H](CCSC)NC(=O)C1=C(C=C(C=C1)NC[C@H](CS)N)C2=CC=CC=C2
Procedure, shortened: as §1

[11] = compound: COC1=CC=C(C=C1)CN2C=CC3=C2C=C(C=C3)C(=O)NO
Procedure, shortened: as §1

[12] = compound: CON(C)C(=O)N1N=C(c2cc(F)ccc2F)S[C@@]1(CCCN)c1ccccc1 [filanesib]
Procedure, shortened: as §1

[13] = compound: CO[C@H]1C[C@@H]2CC[C@@H](C)[C@@](O)(O2)C(=O)C(=O)N2CCCC[C@H]2C(=O)O[C@H]([C@H](C)C[C@@H]2CC[C@H](n3cnnn3)[C@H](OC)C2)CC(=O)[C@H](C)/C=C(\C)[C@@H](O)[C@@H](OC)C(=O)[C@H](C)C[C@H](C)/C=C/C=C/C=C/1C [zotarolimus]
Procedure, shortened: as §1

[14] = compound: COc1cc(C(=O)O)ccc1NC(=O)[C@@H]1N[C@@H](CC(C)(C)C)[C@](C#N)(c2ccc(Cl)cc2F)[C@H]1c1cccc(Cl)c1F [idasanutlin]
Procedure, shortened: as §1

[15] = compound: COc1cc(Nc2ncc3c(n2)-c2ccc(Cl)cc2C(c2c(F)cccc2OC)=NC3)ccc1C(=O)O [alisertib]
Procedure, shortened: as §1

[16] = compound: COc1cc2nc(-c3cc(F)ccc3O)nc(N[C@@H]3CNC[C@H]3C(C)(C)O)c2cc1OC
Procedure, shortened: as §1

[17] = compound: COc1cc2ncnc(Nc3ccc(F)c(Cl)c3)c2cc1OCCCN1CCOCC1 [gefitinib]
Procedure, shortened: as §1

[18] = compound: COc1cccc2cc(-c3nc([C@H]4CC[C@H](C(=O)O)CC4)n4ncnc(N)c34)[nH]c12
Procedure, shortened: as §1

[19] = compound: CS(=O)(=O)CCNCc1ccc(-c2ccc3ncnc(Nc4ccc(OCc5cccc(F)c5)c(Cl)c4)c3c2)o1 [lapatinib]
Procedure, shortened: as §1

[20] = compound: CS(=O)(=O)N1CCN(Cc2cc3nc(-c4cccc5[nH]ncc45)nc(N4CCOCC4)c3s2)CC1 [pictilisib]
Procedure, shortened: as §1

Measured: log2 fold change

DHX16 (UniProt O60231)
inactive: [1] 0.024 | [2] -0.037 | [3] -0.045 | [4] -0.001 | [5] -0.042 | [6] -0.035 | [7] -0.027 | [8] 0.028 | [9] 0.019 | [10] -0.013 | [11] 0.008 | [12] 0.096 | [13] 0.023 | [14] -0.03 | [15] -0.079 | [16] 0.028 | [17] 0.043 | [18] 0.04 | [19] 0.02 | [20] -0.012

CUEDC2 (UniProt Q9H467)
active: [8] -0.338
inactive: [1] -0.003 | [2] -0.045 | [3] -0.089 | [4] 0.197 | [5] -0.036 | [6] -0.067 | [7] -0.033 | [9] 0.071 | [10] 0.016 | [11] 0.233 | [12] 0.018 | [13] 0 | [14] 0.005 | [15] -0.035 | [16] -0.018 | [17] 0.168 | [18] 0.023 | [19] -0.035 | [20] 0.014

DDX4 (UniProt Q9NQI0)
inactive: [1] -0.342 | [2] 0.209 | [3] 0.206 | [4] 0.102 | [5] -0.097 | [6] 0.11 | [7] 0.543 | [8] -0.095 | [9] 0.121 | [10] 0.067 | [11] -0.474 | [12] 0.186 | [13] 0.004 | [14] 0.42 | [15] 0.172 | [16] 0.368 | [17] 0.048 | [18] -0.715 | [19] -0.399 | [20] 0.17

FAM83D (UniProt Q9H4H8)
Chain of UniProt Q9H4H8 (Q9H4H8 whole entry, looked up): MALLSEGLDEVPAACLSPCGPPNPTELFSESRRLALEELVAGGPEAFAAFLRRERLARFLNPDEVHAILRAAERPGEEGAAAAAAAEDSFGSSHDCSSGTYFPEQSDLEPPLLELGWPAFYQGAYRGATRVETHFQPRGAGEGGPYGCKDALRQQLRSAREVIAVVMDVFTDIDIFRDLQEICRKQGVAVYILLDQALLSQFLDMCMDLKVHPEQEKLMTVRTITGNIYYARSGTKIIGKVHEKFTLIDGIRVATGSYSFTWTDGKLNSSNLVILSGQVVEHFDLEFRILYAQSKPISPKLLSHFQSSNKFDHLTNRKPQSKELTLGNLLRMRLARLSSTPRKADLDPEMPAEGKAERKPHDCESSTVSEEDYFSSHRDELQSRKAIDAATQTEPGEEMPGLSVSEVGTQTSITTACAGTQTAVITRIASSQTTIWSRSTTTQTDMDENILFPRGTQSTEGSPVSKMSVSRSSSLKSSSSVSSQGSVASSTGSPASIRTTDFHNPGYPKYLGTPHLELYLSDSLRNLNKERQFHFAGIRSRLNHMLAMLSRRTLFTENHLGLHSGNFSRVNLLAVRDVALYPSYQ
inactive: [1] -0.014 | [2] -0.055 | [3] -0.088 | [4] -0.002 | [5] -0.004 | [6] -0.074 | [7] 0.078 | [8] 0.03 | [9] 0.071 | [10] -0.023 | [11] -0.009 | [12] 0.062 | [13] 0.051 | [14] -0.109 | [15] -0.135 | [16] 0.018 | [17] 0.05 | [18] -0.034 | [19] 0.021 | [20] -0.136

DCAF10 (UniProt Q5QP82)
inactive: [1] 0.09 | [2] 0.021 | [3] -0.011 | [4] -0.094 | [5] -0.018 | [6] -0.009 | [7] -0.083 | [8] 0.007 | [9] 0.052 | [10] 0 | [11] -0.047 | [12] 0.016 | [13] -0.01 | [14] 0.002 | [15] 0.09 | [16] 0.076 | [17] -0.051 | [18] -0.067 | [19] -0.081 | [20] 0.032

DTYMK (UniProt P23919)
Chain of UniProt P23919 (P23919 whole entry, looked up): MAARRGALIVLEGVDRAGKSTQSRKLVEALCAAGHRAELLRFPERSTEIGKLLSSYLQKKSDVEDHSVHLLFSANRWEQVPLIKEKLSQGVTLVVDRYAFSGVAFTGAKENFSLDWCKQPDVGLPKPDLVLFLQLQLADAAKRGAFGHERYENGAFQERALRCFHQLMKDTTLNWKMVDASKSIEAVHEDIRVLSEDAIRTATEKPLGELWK
inactive: [1] -0.02 | [2] 0.06 | [3] 0 | [4] -0.022 | [5] -0.062 | [6] 0.004 | [7] -0.044 | [8] 0.003 | [9] 0.005 | [10] 0.013 | [11] -0.043 | [12] -0.09 | [13] -0.023 | [14] -0.065 | [15] -0.014 | [16] 0.047 | [17] -0.108 | [18] 0.152 | [19] -0.026 | [20] -0.054

DAB2 (UniProt P98082)
inactive: [1] -0.044 | [2] 0.009 | [3] -0.084 | [4] 0.139 | [5] 0.031 | [6] -0.026 | [7] 0.043 | [8] 0.05 | [9] 0.077 | [10] -0.13 | [11] -0.009 | [12] 0.079 | [13] 0 | [14] -0.055 | [15] -0.081 | [16] 0.155 | [17] 0.024 | [18] 0.011 | [19] -0.005 | [20] 0.071

EEF1D isoform 2 (UniProt P29692)
Chain of UniProt P29692 (P29692 whole entry, looked up): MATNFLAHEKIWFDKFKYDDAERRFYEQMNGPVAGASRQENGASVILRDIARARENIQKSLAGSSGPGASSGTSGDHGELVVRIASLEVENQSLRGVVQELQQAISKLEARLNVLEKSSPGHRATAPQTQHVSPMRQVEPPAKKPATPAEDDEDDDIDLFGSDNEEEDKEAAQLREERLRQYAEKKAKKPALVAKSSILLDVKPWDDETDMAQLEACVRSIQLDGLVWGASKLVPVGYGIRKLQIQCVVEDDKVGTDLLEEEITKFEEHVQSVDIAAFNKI
inactive: [1] -0.04 | [2] -0.03 | [3] 0 | [4] 0.001 | [5] 0.107 | [6] -0.011 | [7] 0.053 | [8] 0.017 | [9] 0.078 | [10] -0.013 | [11] -0.038 | [12] 0.034 | [13] 0.036 | [14] -0.042 | [15] -0.016 | [16] 0.028 | [17] 0.028 | [18] -0.011 | [19] 0.022 | [20] -0.01

EXOC7 (UniProt Q9UPT5)
Chain of UniProt Q9UPT5 (Q9UPT5 whole entry, looked up): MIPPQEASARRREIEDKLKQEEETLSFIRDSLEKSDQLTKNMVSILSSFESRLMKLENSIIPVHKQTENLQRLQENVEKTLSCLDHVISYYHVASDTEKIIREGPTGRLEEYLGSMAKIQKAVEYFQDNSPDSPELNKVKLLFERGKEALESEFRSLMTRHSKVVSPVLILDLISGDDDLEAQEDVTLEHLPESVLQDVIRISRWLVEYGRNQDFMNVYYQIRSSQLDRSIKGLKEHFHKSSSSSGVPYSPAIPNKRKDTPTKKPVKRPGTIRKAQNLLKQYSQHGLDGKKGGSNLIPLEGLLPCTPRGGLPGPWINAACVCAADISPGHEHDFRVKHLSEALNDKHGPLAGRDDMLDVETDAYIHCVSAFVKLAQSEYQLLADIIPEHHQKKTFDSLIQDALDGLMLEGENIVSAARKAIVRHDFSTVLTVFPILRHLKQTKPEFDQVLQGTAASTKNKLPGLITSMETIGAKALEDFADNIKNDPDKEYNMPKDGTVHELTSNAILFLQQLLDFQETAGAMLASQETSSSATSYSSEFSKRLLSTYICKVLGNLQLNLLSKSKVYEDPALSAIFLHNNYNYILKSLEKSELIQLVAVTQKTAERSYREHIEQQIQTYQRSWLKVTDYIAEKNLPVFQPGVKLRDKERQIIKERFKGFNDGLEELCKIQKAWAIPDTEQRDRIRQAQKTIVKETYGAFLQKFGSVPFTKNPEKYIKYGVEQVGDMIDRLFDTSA
inactive: [1] 0.024 | [2] -0.218 | [3] -0.039 | [4] 0.029 | [5] -0.04 | [6] -0.06 | [7] -0.01 | [8] -0.077 | [9] 0.006 | [10] -0.047 | [11] 0.023 | [12] 0.032 | [13] 0.01 | [14] -0.076 | [15] -0.024 | [16] 0.149 | [17] -0.054 | [18] -0.053 | [19] -0.031 | [20] -0.057

EIF4G1 isoform 8 (UniProt Q04637)
Chain of UniProt Q04637 (Q04637 whole entry, looked up): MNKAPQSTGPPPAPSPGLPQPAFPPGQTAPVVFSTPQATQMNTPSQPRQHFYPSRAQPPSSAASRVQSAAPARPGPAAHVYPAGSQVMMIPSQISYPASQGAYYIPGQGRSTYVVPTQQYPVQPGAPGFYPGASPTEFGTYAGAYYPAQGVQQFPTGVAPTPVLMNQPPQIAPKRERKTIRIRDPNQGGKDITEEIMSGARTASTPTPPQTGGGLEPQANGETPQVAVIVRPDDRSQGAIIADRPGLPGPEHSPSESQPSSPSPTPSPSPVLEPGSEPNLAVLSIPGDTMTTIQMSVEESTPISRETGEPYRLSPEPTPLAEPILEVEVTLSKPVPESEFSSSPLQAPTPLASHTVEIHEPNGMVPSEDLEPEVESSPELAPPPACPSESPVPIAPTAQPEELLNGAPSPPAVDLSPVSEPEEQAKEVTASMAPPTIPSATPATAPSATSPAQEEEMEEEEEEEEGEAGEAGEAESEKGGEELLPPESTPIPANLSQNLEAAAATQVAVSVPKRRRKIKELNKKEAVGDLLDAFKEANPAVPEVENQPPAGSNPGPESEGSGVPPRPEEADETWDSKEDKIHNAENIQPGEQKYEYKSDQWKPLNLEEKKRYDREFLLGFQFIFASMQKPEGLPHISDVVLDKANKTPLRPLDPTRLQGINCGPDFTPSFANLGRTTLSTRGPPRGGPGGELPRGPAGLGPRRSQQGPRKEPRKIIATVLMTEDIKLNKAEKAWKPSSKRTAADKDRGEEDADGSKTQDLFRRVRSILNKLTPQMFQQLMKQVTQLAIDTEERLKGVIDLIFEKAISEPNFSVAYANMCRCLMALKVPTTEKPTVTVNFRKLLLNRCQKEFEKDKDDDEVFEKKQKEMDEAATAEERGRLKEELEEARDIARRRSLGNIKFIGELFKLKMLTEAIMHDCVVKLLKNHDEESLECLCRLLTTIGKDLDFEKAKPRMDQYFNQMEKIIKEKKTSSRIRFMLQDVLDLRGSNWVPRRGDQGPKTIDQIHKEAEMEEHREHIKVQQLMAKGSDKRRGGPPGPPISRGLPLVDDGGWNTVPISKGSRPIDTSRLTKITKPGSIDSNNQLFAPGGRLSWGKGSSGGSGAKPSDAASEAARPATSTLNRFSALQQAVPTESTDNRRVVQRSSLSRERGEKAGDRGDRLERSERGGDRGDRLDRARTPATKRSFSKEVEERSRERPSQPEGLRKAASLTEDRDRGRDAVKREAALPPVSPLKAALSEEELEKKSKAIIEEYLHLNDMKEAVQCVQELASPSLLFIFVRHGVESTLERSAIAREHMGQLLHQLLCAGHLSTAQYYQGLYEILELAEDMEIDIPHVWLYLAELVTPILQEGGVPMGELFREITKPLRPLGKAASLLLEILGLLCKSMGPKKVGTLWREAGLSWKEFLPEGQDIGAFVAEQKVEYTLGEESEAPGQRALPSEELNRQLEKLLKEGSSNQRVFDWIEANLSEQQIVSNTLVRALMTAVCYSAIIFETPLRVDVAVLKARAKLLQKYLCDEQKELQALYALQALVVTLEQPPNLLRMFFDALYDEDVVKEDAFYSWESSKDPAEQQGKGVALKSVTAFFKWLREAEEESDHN
inactive: [1] -0.08 | [2] -0.36 | [3] 0.021 | [4] 0.034 | [5] -0.067 | [6] 0.008 | [7] 0.197 | [8] -0.017 | [9] 0.092 | [10] -0.05 | [11] 0.01 | [12] 0.067 | [13] -0.121 | [14] 0.09 | [15] -0.007 | [16] -0.003 | [17] -0.114 | [18] -0.369 | [19] -0.073 | [20] -0.27

DCUN1D1 (UniProt Q96GG9)
Chain of UniProt Q96GG9 (Q96GG9 whole entry, looked up): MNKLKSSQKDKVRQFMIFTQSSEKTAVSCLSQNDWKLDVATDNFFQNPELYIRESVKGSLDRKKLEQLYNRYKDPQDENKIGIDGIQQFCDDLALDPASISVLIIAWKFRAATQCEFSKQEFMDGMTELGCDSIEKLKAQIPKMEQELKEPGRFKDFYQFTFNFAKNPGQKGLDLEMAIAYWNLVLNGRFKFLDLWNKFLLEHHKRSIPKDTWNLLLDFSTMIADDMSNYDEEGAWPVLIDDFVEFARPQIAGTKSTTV
inactive: [1] 0.032 | [2] -0.001 | [3] -0.067 | [4] -0.009 | [5] 0.007 | [6] -0.033 | [7] -0.026 | [8] -0.02 | [9] 0.014 | [10] -0.011 | [11] 0.065 | [12] -0.003 | [13] 0.015 | [14] -0.062 | [15] 0.008 | [16] -0.021 | [17] 0.004 | [18] 0.031 | [19] 0.019 | [20] 0.015

EIF4G1 (UniProt Q04637)
inactive: [1] -0.112 | [3] 0.047 | [4] 0.006 | [6] -0.08 | [8] -0.017 | [10] 0.014 | [13] -0.118 | [14] 0.071 | [20] -0.307

EHBP1 (UniProt Q8NDI1)
Chain of UniProt Q8NDI1 (Q8NDI1 whole entry, looked up): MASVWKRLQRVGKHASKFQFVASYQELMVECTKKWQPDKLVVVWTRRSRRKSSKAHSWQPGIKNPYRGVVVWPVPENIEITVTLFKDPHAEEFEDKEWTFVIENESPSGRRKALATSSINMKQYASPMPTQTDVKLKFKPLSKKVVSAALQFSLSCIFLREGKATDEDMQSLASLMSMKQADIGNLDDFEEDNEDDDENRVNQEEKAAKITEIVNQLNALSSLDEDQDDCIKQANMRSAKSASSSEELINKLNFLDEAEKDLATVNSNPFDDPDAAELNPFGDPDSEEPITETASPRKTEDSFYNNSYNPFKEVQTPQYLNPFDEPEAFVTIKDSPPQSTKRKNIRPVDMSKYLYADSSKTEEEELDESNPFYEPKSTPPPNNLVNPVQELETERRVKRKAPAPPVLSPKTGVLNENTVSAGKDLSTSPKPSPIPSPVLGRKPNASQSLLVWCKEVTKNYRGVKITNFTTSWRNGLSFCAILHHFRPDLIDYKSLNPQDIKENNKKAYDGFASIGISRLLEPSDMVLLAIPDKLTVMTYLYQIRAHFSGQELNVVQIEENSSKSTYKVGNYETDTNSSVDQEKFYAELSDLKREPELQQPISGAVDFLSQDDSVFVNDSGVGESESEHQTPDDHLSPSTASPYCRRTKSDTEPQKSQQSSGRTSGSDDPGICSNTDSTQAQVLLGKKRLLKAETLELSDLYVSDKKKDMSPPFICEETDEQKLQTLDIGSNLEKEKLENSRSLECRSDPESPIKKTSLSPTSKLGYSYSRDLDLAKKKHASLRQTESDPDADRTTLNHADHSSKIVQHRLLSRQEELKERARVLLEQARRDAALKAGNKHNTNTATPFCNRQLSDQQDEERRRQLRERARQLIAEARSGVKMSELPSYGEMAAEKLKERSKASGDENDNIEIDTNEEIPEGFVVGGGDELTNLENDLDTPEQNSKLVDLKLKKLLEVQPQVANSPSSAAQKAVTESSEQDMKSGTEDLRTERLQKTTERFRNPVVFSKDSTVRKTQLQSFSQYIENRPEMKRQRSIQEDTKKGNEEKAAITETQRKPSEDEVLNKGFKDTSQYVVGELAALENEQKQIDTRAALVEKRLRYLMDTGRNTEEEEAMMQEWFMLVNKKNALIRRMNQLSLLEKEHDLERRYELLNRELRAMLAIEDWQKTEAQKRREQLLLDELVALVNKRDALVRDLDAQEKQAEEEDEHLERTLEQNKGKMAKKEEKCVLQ
inactive: [3] -0.085 | [4] 0.045 | [7] 0.135 | [9] -0.058 | [13] -0.02 | [14] 0.031 | [15] 0.025 | [18] 0.086 | [20] 0.057

Reference: the supplement of paper PMC10849652
